From PubChem BioAssay (NCATS)
Results filed as inconclusive are left out. A call without a number means that no potency is given here. Activity calls are given as the source filed them. Calls follow the shape of the dose curve; as a rule, active = well fitted curve in the direction sought with a large enough effect; inconclusive = small, poorly fitted or top-dose-only effect, or another doubt; inactive = no such curve, though single readings can be large; an effect the other way counts as inactive or inconclusive. Numbered stars: 1 amine (or outer) side, 2 acyl side, 3 side chain; on linkers, the order of the positions; unused ones are H or OH. Bridge positions count the residues as written; N and C are the ends. Square brackets hold non-standard residues; d marks the D form. Peptide text beside a SMILES is read from it. I, II: the chains in the order shown. Actinocin(9to1) = Cc1c2oc3c(C)ccc(C(=O)[*:1])c3nc-2c(C(=O)[*:2])c(N)c1=O; NMeV = CN[C@H](C(=O)O)C(C)C; Sar = CNCC(=O)O

What was measured:
[1] = qHTS for activators of dead-cell proteases activity screened against the NCATS CANVASS Library (AID 1347392);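 also: luminescence from protease leaking out of membrane-damaged cells cleaving impermeant substrate; rising signal means more cytotoxicity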
Summary of the method: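 HepG2 cells (2000/well) attached 18 h at 37C, then exposed 5 h to compounds (11-point qHTS). Dead-cell protease activity read as luminescence from cell-impermeant AAF-aminoluciferin substrate after 15 min at room temperature.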

[2] = qHTS for inhibitors of ER calcium dysfunction: SERCaMP assay screened against the NCATS CANVASS Library (AID 1347393);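 also: series mostly up to about 77 µM; lower secreted reporter signal means inhibitor of ER calcium depletion; nearly all actives have a fitted effect of over 40% in size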
Summary of the method: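 qHTS in SH-SY5Y reporter cells: 16 h compound pretreatment, 4 h thapsigargin, then secreted Gaussia luciferase measured by luminescence.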

[3] = Vero-766 cells viability qHTS against the NCATS CANVASS Library: Counterscreen for Zika virus inhibition assay (AID 1347394); also: series mostly up to about 46 µM; nearly all actives have a fitted effect of over 60% in size
Summary of the method: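 CellTiter-Glo luminescence, lower signal indicating cytotoxicity. Vero 766 cells without Zika virus, 1000 cells/well, plated overnight, then treated 72 h at 37C across an 11-point series.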

[4] = qHTS for inhibitors of Wild type Zika virus screened against the NCATS CANVASS Library (AID 1347396);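 also: ATP luminescence of surviving cells so rescue from viral cell killing; series mostly up to about 46 µM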
Summary of the method: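 Vero 766 cells, 1000/well, o/n attach; cpds pin-transferred (11-pt qHTS); WT Zika added; 72 h, 37C, 5% CO2; CellTiter Glo lumi. Uninfected + vehicle = 100% inhibition.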

[5] = Viability qHTS for inhibitors of the SERCaMP assay screened against the NCATS CANVASS Library (AID 1347400); also: series mostly up to about 92 µM; nearly all actives have a fitted effect of over 70% in size
From the text: Natural products and their derivatives continue to be wellsprings of nascent therapeutic potential. However, many laboratories have limited resources for biological evaluation, leaving their previously isolated or synthesized compounds largely or completely untested. To address this issue, the Canvass library of natural products was assembled (https://tripod.nih.gov/canvass), in collaboration with academic and industry researchers, for quantitative high-throughput screening (qHTS) across a diverse set of cell-based and biochemical assays. The pure (>85% purity by liquid chromatography/mass spectrometry [LC/MS]) Canvass library of 346 natural products were submitted by 45 academic laboratories and companies around the world. We collected pure natural products to circumvent deconvolution and structure elucidation due to time and resource limitations. The library was formatted into 1536-well plates and evaluated in 50 qHTS (in an 11-pnt concentration series) bioassays with broad scope of disease-relevant mechanisms. The resulting data set from 50 different assays was then systematically analyzed to identify overall trends and specific natural products with interesting biological activities. […]
SERCaMP Viability assay protocol: 1. […] Luminescence signal was obtained via the ViewLux plate reader (Perkin Elmer) using the clear emission filter and 1x binning, 2 seconds exposure settings.

[6] = Redox Reaction Profiling qHTS: Assay Interference Panel against the NCATS CANVASS Library (AID 1347401)
Summary of the method: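 Resazurin (5 uM) conversion to resorufin measured with 200 uM DTT in 50 mM HEPES pH 7.3, 50 mM NaCl. Compounds tested in 11-point qHTS series. Fluorescence (ex 525/em 598 nm) read before and after 15 min dark incubation.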

[7] = qHTS to identify inhibitors of the type 1 interferon - major histocompatibility complex class I in skeletal muscle: primary screen against the NCATS Mechanism Interrogation Plate v5.0 (MIPE) Libary (AID 1347411); also: nearly all actives have a fitted effect of over 65% in size
Summary of the method: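 Cells were genome-edited human myoblasts carrying a HiBit tag on endogenous HLA-B. They were treated with IFN-beta (4.0 ng/ml) and titrated compounds (top 46 uM) for 24 hrs before lytic HiBiT detection.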

[8] = qHTS to identify inhibitors of the type 1 interferon - major histocompatibility complex class I in skeletal muscle: primary screen against the NCATS Pharmaceutical Collection (AID 1347407);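 also: luminescence of HiBiT knocked into endogenous HLA-B as interferon-induced MHC class I level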; also: potency is read from the fitted curve at half-maximal effect
Summary of the method: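 HLA-B HiBiT myoblasts, dexamethasone-free growth medium + 4 ng/ml IFN-b; compounds pinned 1 h after seeding, […] from 46 uM; 24 h, 37 C, 5% CO2; lytic HiBiT detection, 10 min RT, luminescence.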

CN1CCC[C@@H]1c1cccnc1
outcome [1]: inactive
outcome [2]: inactive
outcome [3]: inactive
outcome [4]: inactive
outcome [5]: inactive
outcome [6]: inactive

CC[C@H](C)C(=O)O[C@H]1CCC=C2C=C[C@H](C)[C@H](CC[C@@H]3C[C@@H](O)CC(=O)O3)[C@H]21
Potency [7]: inactive

CCCN1CCCC[C@H]1C(=O)Nc1c(C)cccc1C
Potency [8]: inactive

OC[C@H]1O[C@H](O[C@]2(CCl)O[C@H](CCl)[C@@H](O)[C@@H]2O)[C@H](O)[C@@H](O)[C@H]1Cl
Potency [8]: inactive

CN1CCCC(CC2c3ccccc3Sc3ccccc32)C1 (stereo unspecified)
Potency [8]: inactive

Oc1c(I)cc(I)c2cccnc12
Potency [8]: inactive

COC(=O)C1=C(C)NC(C)=C(C(=O)O[C@@H]2CCCN(Cc3ccccc3)C2)[C@@H]1c1cccc([N+](=O)[O-])c1
Potency [8]: inactive

NC(=O)CC[C@@H]1NC(=O)[C@H](Cc2ccccc2)NC(=O)[C@H](Cc2ccc(O)cc2)NC(=O)CCSSC[C@@H](C(=O)N2CCC[C@H]2C(=O)N[C@@H](CCCN=C(N)N)C(=O)NCC(N)=O)NC(=O)[C@H](CC(N)=O)NC1=O
Potency [8]: inactive

Cc1c2oc3c(C)ccc(C(=O)N[C@@H]4C(=O)N[C@H](C(C)C)C(=O)N5CCC[C@H]5C(=O)N(C)CC(=O)N(C)[C@@H](C(C)C)C(=O)O[C@@H]4C)c3nc-2c(C(=O)N[C@@H]2C(=O)N[C@H](C(C)C)C(=O)N3CCC[C@H]3C(=O)N(C)CC(=O)N(C)[C@@H](C(C)C)C(=O)O[C@@H]2C)c(N)c1=O (I: T[dV]P[Sar][NMeV] / II: T[dV]P[Sar][NMeV]; ester I:1-I:C, II:1-II:C; linker I:N-II:N via Actinocin(9to1))
Potency [8]: 938 nM (active)

O=C(O)CNC(=O)c1ccccc1
Potency [8]: inactive

CCN1CCCC1=O
Potency [8]: inactive

CN1CCN(C(c2ccccc2)c2ccccc2)CC1
Potency [8]: inactive

CNCC[C@@H](Oc1ccccc1C)c1ccccc1
Potency [8]: inactive

Cc1ccnc(NS(=O)(=O)c2ccc(N)cc2)n1
Potency [8]: inactive

Cc1c(C(N)=O)cc([N+](=O)[O-])cc1[N+](=O)[O-]
Potency [8]: inactive

CN(C)/N=N/c1nc[nH]c1C(N)=O
Potency [8]: inactive

CN1[C@@H]2CC[C@H]1CC(OC(=O)c1c[nH]c3ccccc13)C2 (stereo partly specified)
Potency [8]: inactive

CC(Cc1cccc(C(F)(F)F)c1)NCCOC(=O)c1ccccc1 (stereo unspecified)
Potency [8]: inactive

O=C1OC2(c3ccc(O)cc3Oc3cc(O)ccc32)c2ccccc21
Potency [8]: inactive

NCCc1ccn[nH]1
Potency [8]: inactive

CCN(CC)C(=O)N1CCN(C)CC1
Potency [8]: inactive

CCCC(=O)Nc1ccc(OCC(O)CNC(C)C)c(C(C)=O)c1 (stereo unspecified)
Potency [8]: inactive

CC(=O)OCC(=O)NCCCOc1cccc(CN2CCCCC2)c1
Potency [8]: inactive

CC(Cc1ccccc1)(NC(=O)CN)c1ccccc1 (stereo unspecified)
Potency [8]: inactive

CCOC(=O)/C=C(C)/C=C/C=C(C)/C=C/c1c(C)cc(OC)c(C)c1C
Potency [8]: inactive

Cc1ccc(C(=O)C(C)CN2CCCCC2)cc1 (stereo unspecified)
Potency [8]: inactive

CCC(C(=O)OCCN(CC)CC)c1ccccc1 (stereo unspecified)
Potency [8]: inactive

Cc1onc(-c2c(Cl)cccc2Cl)c1C(=O)N[C@@H]1C(=O)N2[C@@H]1SC(C)(C)[C@@H]2C(=O)O
Potency [8]: inactive

CC1=C(C(=O)O)N2C(=O)[C@@H](NC(=O)[C@H](N)c3ccc(O)cc3)[C@H]2SC1
Potency [8]: inactive

O=c1[nH]c(=O)n([C@H]2CCCO2)cc1F
Potency [8]: inactive

CC(C)N=C(N)/N=C(\N)Nc1ccc(Cl)cc1
Potency [8]: inactive

COc1ccc(OC)c(C(O)CNC(=O)CN)c1 (stereo unspecified)
Potency [8]: inactive

NC(CO)(CO)CO
Potency [8]: inactive

CC(C)(C)CC(C)(C)c1ccc(O)c(Cc2ccc(Cl)cc2Cl)c1
Potency [8]: inactive

CC[N+](CC)(CCNC(=O)C(=O)NCC[N+](CC)(CC)Cc1ccccc1Cl)Cc1ccccc1Cl
Potency [8]: inactive

CCCCCCCCCCCCCCCCCC(=O)OCC(O)CO (stereo unspecified)
Potency [8]: inactive
